Data published in PubChem BioAssay (Tox21).
Inconclusive results are not listed. Calls of active or inactive are those of the source. Unless noted, calls follow the shape of the dose curve; as a rule, active = well fitted curve in the direction sought with a large enough effect in the repeat runs; inconclusive = weak or mixed curves; inactive = no such curve, though single readings can be large; an effect the other way counts as inactive or inconclusive.

Key:
[1] = qHTS assay to identify small molecule antagonists of the retinoid-related orphan receptor gamma (ROR-gamma) signaling pathway - cell viability counter screen (AID 1159520); also: nearly all actives have a fitted effect of over 50% in size; also: potency is read from the fitted curve at half-maximal effect
Method in brief: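 Cytotoxicity was read from cellular ATP (CellTiter-Glo luminescence) after 16 hr at 37 C with 1 uM doxycycline induction. The inducer was added 2 hr after compound transfer to Tet-on ROR gamma CHO cells.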

[2] = biological target: Nuclear receptor ROR-gamma (Homo sapiens) (UniProt P51449); assay: qHTS assay to identify small molecule antagonists of the retinoid-related orphan receptor gamma (ROR-gamma) signaling pathway (AID 1159521; also: nearly all actives have a fitted effect of over 50% in size; also: potency is read from the fitted curve at half-maximal effect)
Method in brief: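 Cells were plated, rested 4 h at 37 C, exposed to compounds for 2 h, then given 1 uM final doxycycline hyclate to induce RORγ expression. After 16 h, ONE-Glo luminescence from the ROR response element reporter was measured.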

[3] = qHTS assay to identify small molecule agonists of the AP-1 signaling pathway (AID 1159526; calls by dose curve; also: potency is read from the fitted curve at half-maximal effect)
[4] = biological target: Retinoic acid receptor RXR-alpha (Homo sapiens) (UniProt P19793); assay: qHTS assay to identify small molecule agonists of the RXR signaling pathway (AID 1159527; calls by dose curve; also: nearly all actives have a fitted effect of over 35% in size)
Method in brief: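 Cells plated at 2,000/well, rested 5 hr at 37 C, pin-dosed with DMSO compound solutions, incubated 16 hr, then loaded with B/G FRET substrate for 2 hr at RT before dual-emission fluorescence reading.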

[5] = qHTS assay to identify small molecule agonists of the AP-1 signaling pathway - cell viability counter screen (AID 1159525; calls by dose curve; also: nearly all actives have a fitted effect of over 55% in size)
Method in brief: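 Intracellular ATP by Cell Titer Glo luminescence (30 min, RT) in the same ME-180 AP-1-bla wells after the 5 h compound exposure at 37 °C. Normalised to tetra n-octyl ammonium bromide and DMSO controls.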

[6] = qHTS assay to identify small molecule agonists of the peroxisome proliferator-activated receptor delta (PPARd) signaling pathway - cell viability counter screen (AID 743211); also: nearly all actives have a fitted effect of over 55% in size; also: potency is read from the fitted curve at half-maximal effect
Method in brief: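 Counter screen for cytotoxicity run in parallel with the PPARd reporter screen. Beta-lactamase reporter HEK293H cells exposed to compounds 17 h; ATP-based CellTiter-Glo luminescence quantified viability.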

[7] = biological target: Peroxisome proliferator-activated receptor delta (Homo sapiens) (UniProt Q03181); assay: qHTS assay to identify small molecule agonists of the peroxisome proliferator-activated receptor delta (PPARd) signaling pathway (AID 743212; calls by dose curve)
Method in brief: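 Beta-lactamase reporter readout: a ratiometric FRET signal from the LiveBLAzer substrate after 2 h at room temperature. Compound exposure at 37 °C in PPARδ-bla HEK293H cells driven by an upstream activator sequence.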

[8] = qHTS assay to identify small molecule antagonists of the peroxisome proliferator-activated receptor delta (PPARd) signaling pathway - cell viability counter screen (AID 743213); also: nearly all actives have a fitted effect of over 50% in size; also: potency is read from the fitted curve at half-maximal effect
Method in brief: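 HEK293H cells with the PPARd UAS-bla reporter, co-treated 17 h at 37 C with compounds and L165041 (300 nM final), were lysed with CellTiter-Glo. Luminescence indicated viable cell content.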

[9] = qHTS assay to identify small molecule agonists of the farnesoid-X-receptor (FXR) signaling pathway - cell viability counter screen (AID 743218); also: nearly all actives have a fitted effect of over 45% in size; also: potency is read from the fitted curve at half-maximal effect
Method in brief: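 Luminescence from CellTiter-Glo, read after 30 min at RT, reports viability of GeneBLAzer FXR-UAS-bla HEK 293T cells treated 16 h with compounds in the wells used for the beta-lactamase reporter.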

[10] = qHTS assay to identify small molecule antagonists of the farnesoid-X-receptor (FXR) signaling pathway - cell viability counter screen (AID 743221; active = well fitted cell-killing curve with a large enough effect in the repeat runs, not every such curve was filed as active; also: nearly all actives have a fitted effect of over 50% in size; also: potency is read from the fitted curve at half-maximal effect)
Method in brief: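 Multiplexed counter screen: viability of FXR-bla HEK 293T cells under agonist stimulation by chenodeoxycholic acid (50 uM, final) and test compound for 16 h at 37 C, measured by CellTiter-Glo luminescence in the reporter wells.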

[11] = biological target: Vitamin D3 receptor (Homo sapiens) (UniProt P11473); assay: qHTS assay to identify small molecule agonists of the vitamin D receptor (VDR) signaling pathway (AID 743222; calls by dose curve)
Method in brief: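 Beta-lactamase reporter readout (LiveBLAzer B/G FRET, 2 h RT) in VDR-bla cells after 16 h compound treatment at 37C, 5% CO2; cells pre-incubated 4 h before pin transfer of DMSO solutions.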

[12] = biological target: Vitamin D3 receptor (Homo sapiens) (UniProt P11473); assay: qHTS assay to identify small molecule antagonists of the vitamin D receptor (VDR) signaling pathway (AID 743223; active = well fitted inhibition curve with a large enough effect in the signal ratio in the repeat runs, not every such curve was filed as active; the % refers to the signal ratio)
Method in brief: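 Cells carrying a VDR-driven beta-lactamase reporter (VDR-bla) were co-treated with compound and 3 nM final 1alpha,25-dihydroxyvitamin D3 for 16 h at 37C; reporter activity was measured as FRET substrate fluorescence after 2 h at room temperature.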

[13] = qHTS assay to identify small molecule agonists of the vitamin D receptor (VDR) signaling pathway - cell viability counter screen (AID 743224); also: nearly all actives have a fitted effect of over 50% in size; also: potency is read from the fitted curve at half-maximal effect
Method in brief: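 Cytotoxicity counter screen: VDR-bla cells, 16 h compound exposure at 37C, 5% CO2; CellTiter-Glo luminescence, 30 min RT, same wells as bla read.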

[14] = qHTS assay to identify small molecule antagonists of the vitamin D receptor (VDR) signaling pathway - cell viability counter screen (AID 743225); also: nearly all actives have a fitted effect of over 50% in size; also: potency is read from the fitted curve at half-maximal effect
Method in brief: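 HEK293T VDR-bla; cpd + 1a,25-(OH)2D3 3 nM final, 16 h 37C/5% CO2; B/G FRET substrate 2 h RT; then CellTiter-Glo 30 min RT, luminescence.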

[15] = biological target: Peroxisome proliferator-activated receptor delta (Homo sapiens) (UniProt Q03181); assay: qHTS assay to identify small molecule antagonists of the peroxisome proliferator-activated receptor delta (PPARd) signaling pathway (AID 743215; active = well fitted inhibition curve with a large enough effect in the signal ratio in the repeat runs, not every such curve was filed as active; the % refers to the signal ratio;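 also: cells stimulated with agonist L165041 at 300 nM final during compound exposure; series mostly up to about 62 µM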)
Method in brief: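 HEK293H GeneBLAzer PPARd UAS-bla reporter cells; cpd + L165041 300 nM final, 17 h 37 C; LiveBLAzer B/G FRET substrate 2 h RT; fluorescence intensity read-out. Antagonist mode.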

[16] = biological target: Bile acid receptor (Homo sapiens) (UniProt Q96RI1); assay: qHTS assay to identify small molecule antagonists of the farnesoid-X-receptor (FXR) signaling pathway (AID 743217; active = well fitted inhibition curve with a large enough effect in the signal ratio in the repeat runs, not every such curve was filed as active; the % refers to the signal ratio)
Method in brief: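 Read-out: beta-lactamase FRET fluorescence (LiveBLAzer B/G substrate, 2 h, room temperature) in GeneBLAzer FXR-UAS-bla HEK 293T cells. Compounds were co-dosed with 50 uM chenodeoxycholic acid (final) and incubated 16 h at 37 °C.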

[17] = biological target: Bile acid receptor (Homo sapiens) (UniProt Q96RI1); assay: qHTS assay to identify small molecule agonists of the farnesoid-X-receptor (FXR) signaling pathway (AID 743220; active = well fitted activation curve with a large enough effect in the signal ratio in the repeat runs, not every such curve was filed as active; the % refers to the signal ratio)
Method in brief: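 FXR-UAS-bla HEK 293T cells carrying a UAS-driven beta-lactamase reporter were plated for 5 h at 37C/5% CO2, then exposed to DMSO-dissolved Tox21 10K compounds for 16 h at 37C. A LiveBLAzer B/G FRET substrate was loaded for 2 h at room temperature before fluorescence reading.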

Measured: Potency

Peroxisome proliferator-activated receptor delta (Homo sapiens), sequence (Q03181 whole entry, looked up): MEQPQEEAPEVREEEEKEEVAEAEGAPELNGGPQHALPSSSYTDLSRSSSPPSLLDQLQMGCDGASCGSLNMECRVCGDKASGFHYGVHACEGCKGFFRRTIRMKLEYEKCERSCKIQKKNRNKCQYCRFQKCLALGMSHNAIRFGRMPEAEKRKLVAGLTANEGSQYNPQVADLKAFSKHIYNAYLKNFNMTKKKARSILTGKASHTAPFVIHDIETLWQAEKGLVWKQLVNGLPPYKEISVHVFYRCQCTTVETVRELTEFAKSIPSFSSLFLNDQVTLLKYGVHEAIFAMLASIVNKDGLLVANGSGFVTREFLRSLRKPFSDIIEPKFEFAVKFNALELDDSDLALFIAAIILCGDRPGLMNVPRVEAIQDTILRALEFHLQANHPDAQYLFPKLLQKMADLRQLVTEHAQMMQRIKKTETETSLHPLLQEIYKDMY
Bile acid receptor (Homo sapiens), sequence (Q96RI1 whole entry, looked up): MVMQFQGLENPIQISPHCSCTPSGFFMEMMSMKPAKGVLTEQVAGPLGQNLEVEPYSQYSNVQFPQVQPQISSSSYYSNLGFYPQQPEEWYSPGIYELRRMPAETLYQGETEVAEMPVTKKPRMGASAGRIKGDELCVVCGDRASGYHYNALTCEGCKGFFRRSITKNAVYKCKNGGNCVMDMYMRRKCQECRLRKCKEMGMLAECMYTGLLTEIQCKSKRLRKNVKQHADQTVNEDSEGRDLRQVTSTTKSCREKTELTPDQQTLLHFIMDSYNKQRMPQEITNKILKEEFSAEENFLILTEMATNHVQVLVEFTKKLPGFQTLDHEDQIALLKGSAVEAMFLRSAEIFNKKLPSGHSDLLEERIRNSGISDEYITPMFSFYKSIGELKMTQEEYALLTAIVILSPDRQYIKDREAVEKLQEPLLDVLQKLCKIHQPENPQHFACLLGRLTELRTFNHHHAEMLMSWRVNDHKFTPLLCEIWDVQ
Retinoic acid receptor RXR-alpha (Homo sapiens), sequence (P19793 whole entry, looked up): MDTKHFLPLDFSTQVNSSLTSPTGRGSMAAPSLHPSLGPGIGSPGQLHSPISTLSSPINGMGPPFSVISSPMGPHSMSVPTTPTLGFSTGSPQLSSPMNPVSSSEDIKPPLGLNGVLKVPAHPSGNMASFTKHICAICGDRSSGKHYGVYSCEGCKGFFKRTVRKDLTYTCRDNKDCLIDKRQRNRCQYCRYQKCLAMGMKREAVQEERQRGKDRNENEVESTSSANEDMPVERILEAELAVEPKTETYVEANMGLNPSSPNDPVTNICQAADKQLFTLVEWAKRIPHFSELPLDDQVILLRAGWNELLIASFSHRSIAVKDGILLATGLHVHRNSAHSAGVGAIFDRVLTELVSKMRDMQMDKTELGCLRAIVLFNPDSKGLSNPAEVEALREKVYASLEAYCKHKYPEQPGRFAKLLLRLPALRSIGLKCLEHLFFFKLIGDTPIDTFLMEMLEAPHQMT
Vitamin D3 receptor (Homo sapiens), sequence (P11473 whole entry, looked up): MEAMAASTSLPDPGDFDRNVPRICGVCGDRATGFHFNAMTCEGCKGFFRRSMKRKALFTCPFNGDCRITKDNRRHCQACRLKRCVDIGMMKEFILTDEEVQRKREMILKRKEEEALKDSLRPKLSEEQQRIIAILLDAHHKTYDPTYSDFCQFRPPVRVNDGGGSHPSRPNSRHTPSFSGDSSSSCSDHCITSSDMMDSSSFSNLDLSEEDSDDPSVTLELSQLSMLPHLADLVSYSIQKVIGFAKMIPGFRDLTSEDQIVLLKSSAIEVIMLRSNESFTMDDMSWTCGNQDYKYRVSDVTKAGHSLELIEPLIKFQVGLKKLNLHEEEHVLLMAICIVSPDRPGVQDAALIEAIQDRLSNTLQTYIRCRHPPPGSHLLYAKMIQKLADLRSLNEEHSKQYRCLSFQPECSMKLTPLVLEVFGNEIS

BrCC(Br)c1ccccc1 (stereo not given)
inactive: [1] | [2] | [3] | [4]

N#Cc1ccccc1Cl
inactive: [1] | [2] | [5] | [3] | [4]

Nc1ccc(Cl)cc1C(=O)c1ccccc1
inactive: [1] | [2] | [5] | [4]

ClCc1ccccc1CCl
active: [1] 43.3 µM | [2] 54.5 µM
inactive: [3] | [4]

O=C1c2ccccc2C(=O)C1C(=O)C(c1ccccc1)c1ccc(Cl)cc1 (stereo not given)
active: [6] 24.5 µM | [9] 38.9 µM | [13] 21.9 µM | [1] 30.6 µM | [2] 5.45 µM
inactive: [7] | [8] | [10] | [11] | [12] | [5]

N#CCc1ccc(Cl)cc1
inactive: [1] | [2] | [3] | [4]

CCOP(=S)(OCC)SCCS(=O)(=O)CC
inactive: [1] | [2] | [5] | [3] | [4]

N#CCCO
inactive: [1] | [2] | [3] | [4]

O=[N+]([O-])c1cc(Cl)ccc1Cl
inactive: [1] | [2] | [5] | [3] | [4]

C[C@@H]1O[C@@H](O[C@@H]2C=C3CC[C@@H]4[C@H](CC[C@]5(C)[C@@H](c6ccc(=O)oc6)CC[C@]45O)[C@@]3(C)CC2)[C@H](O)[C@H](O)[C@H]1O
active: [6] 0.0188 µM | [8] 0.0119 µM | [10] 0.0106 µM | [13] 0.0133 µM | [14] 0.0134 µM | [1] 21.1 µM | [2] 15 µM
inactive: [3]

CCSC(C)CC1CC(=O)C(/C(CC)=N/OC/C=C/Cl)=C(O)C1 (stereo not given)
inactive: [1] | [2] | [3] | [4]

O=CC(Br)(Br)Br
inactive: [2]
active: [6] 17.3 µM | [8] 48.8 µM | [9] 13.8 µM | [10] 24.5 µM | [13] 17.3 µM | [14] 48.8 µM | [1] 7.67 µM | [3] 7.74 µM

CC(Cc1ccc(C(C)(C)C)cc1)CN1C[C@@H](C)O[C@@H](C)C1 (stereo not given in full)
inactive: [7] | [8] | [15] | [16] | [17] | [10] | [14] | [1] | [2] | [5] | [3] | [4]

COP(=O)(CCC(=O)NCO)OC
inactive: [1] | [2] | [5] | [3] | [4]

C[C@@H](Oc1ccc(Cl)cc1Cl)C(=O)O
inactive: [1] | [2] | [3]

Cn1[nH]nnc1=S
inactive: [1] | [2] | [5] | [4]
active: [3] 49 µM

Fc1ccc(Oc2ccnc3cc(Cl)cc(Cl)c23)cc1
active: [13] 49 µM
inactive: [7] | [8] | [17] | [10] | [14] | [1] | [2]

OC(Cc1ccccc1Cl)(Cn1cncn1)C1(Cl)CC1 (stereo not given)
inactive: [1] | [3] | [4]

CCCCOP(=O)(CCCC)OCCCC
inactive: [1] | [5] | [3] | [4]

Cc1cccc(OP(=O)(Oc2cccc(C)c2)Oc2cccc(C)c2)c1
inactive: [1] | [5] | [3] | [4]

Nc1c(Oc2ccccc2)cc(O)c2c1C(=O)c1ccccc1C2=O
inactive: [1] | [5] | [4]

CC(C)(C)c1cc([N+](=O)[O-])cc(C(C)(C)C)c1O
inactive: [7] | [8] | [15] | [9] | [17] | [5] | [4]
active: [13] 12.3 µM | [14] 12.3 µM

CCc1cc(C)cc(CC)c1-c1c(OC(=O)C(C)(C)C)n2n(c1=O)CCOCC2
inactive: [1] | [2] | [4]

Nc1ccc([N+](=O)[O-])cc1Cl
inactive: [1] | [5] | [3] | [4]

COCC(=O)N(c1c(C)cccc1C)[C@H](C)C(=O)OC
inactive: [1] | [5] | [3] | [4]

CC(C)(COCC1CO1)COCC1CO1 (stereo not given)
inactive: [1] | [5] | [3] | [4]

CCOC(=O)C1(c2ccccc2)CCN(CCC(C#N)(c2ccccc2)c2ccccc2)CC1
inactive: [8] | [9] | [17] | [10] | [13] | [14] | [1] | [3]

Cc1ccc(C(=O)Cl)cc1
inactive: [1] | [2] | [4]

Clc1ccc(CO/N=C(\Cn2ccnc2)c2ccc(Cl)cc2Cl)c(Cl)c1
active: [1] 26.6 µM | [2] 26.6 µM
inactive: [6] | [7] | [8] | [15] | [10] | [13]

CCC(C)c1cc([N+](=O)[O-])cc([N+](=O)[O-])c1OC(=O)C=C(C)C (stereo not given)
inactive: [17] | [10]
active: [2] 17.2 µM
